WT yeast gro inh: growth inhibition of WT yeast, mitochondrial fusion screen; 2.1% of 190,000 active; mitochondrial fusion phenotypic screen, WT strain; inhibition, % at 10 µM; in the data active = inhibition above about 58%; tested in S. cerevisiae
ROMK primary: modulators of human ROMK potassium channel; P48048; Tet-inducible ROMK, thallium flux fluorescence; actives lie on both sides; B-score at 10 µM; 2% of 130,000 active; AID 1918;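 active = signal ratio slope over the read window, or its plate-corrected B-score, at least 3 SD from the plate mean, either direction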;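 note: B-score of the F/F0 ratio slope over 7 to 12 s after thallium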
Target sequence (P48048 whole entry, looked up): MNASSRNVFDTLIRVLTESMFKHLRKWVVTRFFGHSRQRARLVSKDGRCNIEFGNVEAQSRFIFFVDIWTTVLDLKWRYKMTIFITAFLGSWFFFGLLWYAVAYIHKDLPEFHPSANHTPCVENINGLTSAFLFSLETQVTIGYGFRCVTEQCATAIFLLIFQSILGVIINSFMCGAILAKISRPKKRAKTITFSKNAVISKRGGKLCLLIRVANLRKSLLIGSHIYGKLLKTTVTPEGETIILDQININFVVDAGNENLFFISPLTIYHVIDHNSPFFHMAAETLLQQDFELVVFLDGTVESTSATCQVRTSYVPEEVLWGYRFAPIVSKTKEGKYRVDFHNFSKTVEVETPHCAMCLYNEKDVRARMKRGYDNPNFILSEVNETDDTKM
Lmaj promast: inhibitors of Leishmania major promastigote growth. 9% of 200,000 active. inhibition, % at 10 µM. Leishmania major promastigotes, resazurin fluorescence viability; in the data active = inhibition above about 50%;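 note: promastigotes grown with compound for 44 hours at 28 °C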
Insulin prom inh: TRM-6 insulin promoter activity inhibition | TRM-6 cells (human fetal islet line), insulin promoter-eGFP reporter, imaging; reporter expression induced with tamoxifen | inhibition, % at 2 µM | 0.9% of 130,000 active;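 active = inhibition above the mean plus 3 SD, with well images judged a real hit on visual review, cut at about 60% in these data, passing the limit was not always enough; inconclusive = inhibition over the cutoff but images rejected on review; inactive = inhibition not above the cutoff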
KCC2 mod: modulators of human KCC2 chloride dependent transport. KCC2 cells, thallium flux FluoZin-2 fluorescence. Q9H2X9. 2.2% of 190,000 active. B-score of Tl+ flux slope (higher = more flux/activation; lower = inhibition) at 10 µM. AID 1456;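 active = thallium flux slope and its plate-corrected score both differing from the plate sample mean at a set confidence after two filtering rounds, in either direction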;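 note: slope of fluorescence scaled to starting intensity during 10 to 20 s after thallium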
Insulin prom up: MIN6 insulin promoter up-regulation; MIN6 insulin promoter-GFP reporter, high-content imaging; hits give high values; z-score at 5 µM; 0.3% of 190,000 active;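 active = z-score above 3 at 5 µM with at least 500 cells counted in the well; inconclusive = wells under 500 cells, flagged as cytotoxic or low count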
The depositor's hits bear a star; ? = inconclusive; . = no result shown. Hits are enriched below; roughly 12% of the tested compounds scored in any of these assays.

SMILES | WT yeast gro inh | ROMK primary | Lmaj promast | Insulin prom inh | KCC2 mod | Insulin prom up
COc1ccc(-n2c(C)nc3cc(C(=O)N4CCC5(CC4)OCCO5)ccc32)cc1 | 9 | -0.57 | -1 | . | -0.61 | 1.1
COc1ccc(CN2CCCC(C(=O)c3ccccc3SC)C2)cc1O (configuration not stated) | 3 | -0.054 | 63* | . | -1.3 | .
CCCCCCNC(=O)N[C@H](Cc1ccc(O)cc1)C(=O)NCCC[C@H]1CN2C(=NC[C@H]2CCC)N1CC1CCC1 | . | . | . | . | 0.99 | 0.05
O=c1[nH]c(=S)n(-c2ccccc2F)c(O)c1C=Nc1ccc(N2CCOCC2)cc1 | -3 | . | 6 | 29 | -1.9 | 0.35
CCN(CCNc1ccc([N+](=O)[O-])c2cccnc12)S(=O)(=O)c1ccccc1 | -3 | . | -5 | . | -0.1 | 0.6
COc1ccccc1-n1c(O)c(C=Nc2c(C)n(C)n(-c3ccccc3)c2=O)c(=O)[nH]c1=O | 10 | . | -5 | 23 | -0.042 | -0.87
Fc1ccc(C2NCCc3[nH]cnc32)cc1 (configuration not stated) | -10 | 0.94 | -7 | . | 0.2 | 0.06
CCC(=O)c1cn(Cc2ccccc2)c2ccccc12 | -19 | -0.37 | 0 | . | -0.63 | 0.34
COc1cc(OC)c(OC)cc1CNCCc1ccc(OC)c(OC)c1 | 5 | . | -9 | . | 0.2 | .
CN1C(=O)C(=Cc2ccccc2Oc2ccc(Cl)c(F)c2)C(=O)N(C)C1=O | 15 | . | 6 | -54 | -0.18 | .
CCN(CC)CCCOC(=O)C(OC(C)C)(c1ccccc1)c1ccccc1 | 36 | -3.4 | 89* | 14 | 0.89 | .
Cc1ccc(CN2C3CCCC2CC(NC(=S)NCc2ccccc2)C3)cc1 (configuration not stated) | 33 | -3.3 | 92* | . | -0.46 | 0.27
O=C(NCCN1CCCCC1)c1ccc(Cl)nc1Cl | -11 | 0.28 | -4 | . | . | 0.27
O=C(c1ccc(C(F)(F)F)cc1)C1CCCN(C2CCSCC2)C1 (configuration not stated) | 6 | 0.079 | 92* | . | -0.74 | 0.03
COc1ccc(C(=O)C2CCCN(Cc3ccsc3)C2)cc1OC (configuration not stated) | 4 | -0.27 | 96* | . | -0.033 | 0.03
COC(=O)C(O)(c1ccc2c(c1)CCCN2)C(F)(F)F (configuration not stated) | -5 | . | -4 | . | 0.47 | -0.69
Cc1cccc(N2CCc3c2nc2ccccc2c3N)c1 | -2 | . | 94* | 64 | -0.034 | -1.4
CCC(=NCc1ccco1)c1c(O)n(-c2ccc(C)cc2)c(=O)[nH]c1=O | 16 | . | 4 | -49 | . | 0.99
CCN(CC)C1=NC(=[N+](CC)CC)c2ccccc21 | 0 | . | 100* | 68 | -0.83 | ?
CN(C)c1ccc(N=Cc2c(O)n(CCC3=CCCCC3)c(=O)[nH]c2=O)cc1 | 0 | -2.7 | 6 | 21 | . | -0.03
CCCCCCN=C(C)c1c(O)n(CCCC)c(=O)[nH]c1=O | 7 | . | 4 | -31 | -0.11 | -0.17
COc1cccc(CN2CCCCC2c2cccnc2)c1 (configuration not stated) | -11 | . | 72* | . | . | 0.06
Cc1cccc(CN2CCCC(C(=O)c3ccc(C(F)(F)F)cc3)C2)n1 (configuration not stated) | 17 | -0.041 | 79* | -26 | -1.1 | .
NNC(=O)CN1C(=O)CN=C(c2ccccc2)c2cc(Br)ccc21 | . | . | . | . | 0.26 | .
CSc1ncc(CN2CCCC(C(=O)c3cccc(Cl)c3)C2)cn1 (configuration not stated) | 34 | . | 82* | . | 0.89 | 0.81
SMILES | WT yeast gro inh | ROMK primary | Lmaj promast | Insulin prom inh | KCC2 mod | Insulin prom up
O=C(Cc1ccccc1)N1CCN(Cc2c[nH]c3ccccc23)CC1 | -11 | -0.43 | 9 | . | . | -1.6
Cc1cc(C=O)c(C)n1C1CCCCC1 | 12 | -0.53 | -4 | 69* | 0.22 | 0.94
Cc1nn(-c2ccccc2)c2c1C(c1ccc3c(c1)OCO3)SCC(=O)N2 (configuration not stated) | -13 | -0.16 | 99* | 79* | . | -0.41
CN1CCC(N(C)c2nc(-c3ccc([N+](=O)[O-])cc3)nc3ccccc23)CC1 | 35 | -0.69 | 100* | . | . | -1.1
CC(C)(C)P(=O)(c1ccncc1)N1CCCC1 (configuration not stated) | 19 | . | -7 | 0 | -0.014 | -0.97
CCOC(=O)CN1C(=O)C2(C(C#N)=C(N)Oc3ccccc32)C(C(=O)OC)=C1C (configuration not stated) | 26 | . | -2 | 19 | -0.68 | -0.13
O=C(c1ccc(Cl)cc1)C1CCCN(Cc2cccc3cnccc23)C1 (configuration not stated) | 42 | -0.33 | 99* | . | 0.048 | -1.1
O=C1NC(=O)C(=Cc2ccc(OCC(=O)N3CCOCC3)cc2)C(=O)N1 | -19 | 0.72 | 54* | 24 | -0.014 | 0.72
COc1cccc(C(=O)C2CCCN(Cc3ccc4nonc4c3)C2)c1 (configuration not stated) | 23 | . | 89* | -27 | -2.3 | -0.22
CC(=O)NC1CC2CCC(C1)N2 (configuration not stated) | -13 | 0.4 | 3 | 79* | . | 0.06
COc1ccc(CCN(C)Cc2ccncc2)cc1OC | -9 | . | 1 | -7 | -0.37 | 1.7
O=C(c1cc(C(=O)NCc2ccccc2)c(=O)n(Cc2ccccc2)c1)c1cc(Cl)ccc1O | 26 | -0.5 | 98* | -46 | -0.51 | -2.4
CCN(CC)C(=O)c1ccc(NC(=O)COc2ccc([N+](=O)[O-])cc2Cl)cc1 | -2 | 0.19 | 50* | -8 | -0.42 | -0.64
O=C1NC(=O)C(=Cc2ccccc2Oc2ccc(F)cc2)C(=O)N1 | 3 | 3.3* | 10 | 50 | -1.1 | 0.31
C=CCn1c(O)c(C=Nc2ccc(N(CC)CC)cc2)c(=O)[nH]c1=O | -7 | -0.7 | 0 | 36 | -0.078 | -0.57
O=[N+]([O-])c1ccc(NCCCN2CCOCC2)c2ncccc12 | 0 | -1.5 | 87* | 43 | -0.18 | .
CCOc1ccc(N2C(=O)/C(=C\c3cccs3)C(=O)NC2=S)cc1 | 18 | 0.54 | 100* | 10 | 0.98 | 0.3
CCN1C(=O)C(=Cc2ccc(C)s2)C(=O)N(CC)C1=S | -1 | -1 | 84* | 14 | 0.88 | 0.08
COc1ccccc1C(=O)C1CCCN(Cc2cnc(C)s2)C1 (configuration not stated) | -2 | -0.34 | 5 | . | 0.59 | -0.27
NCCNc1ccc([N+](=O)[O-])c2cccnc12 | -1 | -0.086 | 3 | . | . | 0.38
CCCCCCN1CCN(c2ccc(Cl)cc2)CC1 | 33 | -2.6 | 82* | . | 0.78 | -1.2
Cn1cnc([N+](=O)[O-])c1Sc1ccc([N+](=O)[O-])cc1 | -5 | -1.1 | 84* | 14 | 0.72 | -0.19
O=[N+]([O-])c1cc([As](=O)(O)c2ccc(O)c([N+](=O)[O-])c2)ccc1O | . | . | . | . | 0.56 | 0.25
O=C(Nc1nccs1)c1c(O)c2c(n(Cc3ccco3)c1=O)CCCC2 | . | -0.14 | . | . | -0.00067 | -0.18
CN(CC1COc2ccccc2O1)c1nc(-c2cccnc2)nc2ccccc12 (configuration not stated) | 80* | -2 | 69* | . | . | .
O=C(c1ccccc1F)c1cn(CC(=O)N2CCCC2)c2ccccc12 | -23 | . | 6 | -21 | 0.037 | 0.06
COc1ccccc1CN1CCN(Cc2ccc(Cl)cc2)CC1 | 31 | -2 | 12 | 8 | -0.38 | .

Bioassay records as filed in PubChem.
